High-throughput results as filed in PubChem BioAssay.
USP17 block: blocks human USP17 ubiquitin-rhodamine cleavage | A8MUK1 | purified USP17, Ub-rhodamine cleavage fluorescence, 3 h | inhibition, % at 50 µM | 47,000 compounds, 6.5% hits | AID 1645855
USP8 block: blocks human USP8 ubiquitin-rhodamine cleavage | P40818 | purified USP8, Ub-rhodamine cleavage fluorescence, 30 min | inhibition, % at 20 µM | 47,000 compounds, 4.2% hits
USP30 inh: human USP30 deubiquitinase inhibition; Q70CQ3; purified USP30, Ub-rhodamine cleavage fluorescence; inhibition, % at 25 µM; 47,000 compounds, 5.3% hits
USP10 block: inhibitors of human USP10 deubiquitinase. 47,000 compounds, 1.1% hits. inhibition, % at 20 µM. Q14694. purified USP10, Ub-rhodamine fluorescence, 60 min. AID 1645856
Target sequence (Q14694 whole entry, looked up): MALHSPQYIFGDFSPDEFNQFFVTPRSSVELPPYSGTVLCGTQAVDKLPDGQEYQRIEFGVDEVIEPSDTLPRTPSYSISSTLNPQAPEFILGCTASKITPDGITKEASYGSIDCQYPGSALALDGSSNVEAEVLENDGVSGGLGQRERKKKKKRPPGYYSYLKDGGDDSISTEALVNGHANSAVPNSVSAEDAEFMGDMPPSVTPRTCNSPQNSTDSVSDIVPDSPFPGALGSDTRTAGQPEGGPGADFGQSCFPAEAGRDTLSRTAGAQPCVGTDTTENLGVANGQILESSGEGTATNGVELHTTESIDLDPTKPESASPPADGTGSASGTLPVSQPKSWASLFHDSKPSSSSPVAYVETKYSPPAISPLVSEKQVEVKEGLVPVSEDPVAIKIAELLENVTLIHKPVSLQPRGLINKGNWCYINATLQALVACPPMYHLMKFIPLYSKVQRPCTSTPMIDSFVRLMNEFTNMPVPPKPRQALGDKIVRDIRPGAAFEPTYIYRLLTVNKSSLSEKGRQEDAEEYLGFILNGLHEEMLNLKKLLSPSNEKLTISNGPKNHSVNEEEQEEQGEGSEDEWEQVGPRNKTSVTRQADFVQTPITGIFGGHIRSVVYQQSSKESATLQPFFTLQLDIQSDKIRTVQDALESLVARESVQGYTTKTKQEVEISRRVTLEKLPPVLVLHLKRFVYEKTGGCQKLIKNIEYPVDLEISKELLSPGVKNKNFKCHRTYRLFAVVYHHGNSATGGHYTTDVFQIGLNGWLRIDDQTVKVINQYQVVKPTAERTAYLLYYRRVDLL
USP28 block: human USP28 deubiquitinase inhibition; AID 1645857; inhibition, % at 25 µM; purified USP28, Ub-rhodamine cleavage fluorescence, 30 min; 47,000 compounds, 3% hits; Q96RU2
Starred values were filed as active, the others as inactive; i = inactive; . = no result shown. Hits are enriched below; roughly 14% of the tested compounds scored in any of these assays. Rule as the data show it: active = inhibition above about 30%; inactive = the rest.

SMILES | USP17 block | USP8 block | USP30 inh | USP10 block | USP28 block
COc1ccc(NC(=O)c2cncc(NS(=O)(=O)c3ccccc3)c2)cc1 | 1 | 7 | -1 | 0 | 2
CN1CCN(CCNC(=O)c2cc3cn(C4CCCC4)cc3s2)CC1 | 3 | -9 | -24 | -4 | 0
CC(C)CN1C[C@H]2CN(C(=O)Nc3ccccc3)C[C@H]21 | 8 | -9 | 15 | 3 | 3
CC1(C)c2ccc3c(c2C(=O)C2OC21)C(O)OC3=O (centres undefined) | 0 | -8 | -11 | 0 | -3
CCc1cc(=O)n(CC(=O)Nc2ccc(F)c(F)c2)c(N2CCOCC2)n1 | 5 | 7 | -1 | -2 | 5
O=C(C1CC1)N1CCC2(C1)c1ccccc1S(=O)(=O)N2Cc1ccc(F)cc1 (centres undefined) | 14 | 8 | 36* | 2 | 8
CC(C)Cc1nc2sc3c(SCc4ccc(Cl)cc4)ncnc3c2c2c1COC(C)(C)C2 | 18 | -1 | 33* | 0 | 13
O=C(Cc1ccccc1F)Nc1nc(-c2ccco2)c(-c2ccco2)s1 | . | 74* | -111 | -12 | 43*
O=C(CSc1ccc(-c2ccncc2)nn1)Nc1ccc(Cl)cc1 | 32* | 4 | 23 | 1 | 10
c1ccc2c(-c3nc(C4CC4)no3)nnc(NCCCN3CCOCC3)c2c1 | 9 | 20 | 36* | 3 | 14
CC1(C(=O)NC2CCCC2)Cn2c(nc3ccccc32)C(=O)N1CCc1ccccc1 (centres undefined) | 9 | 20 | 36* | 5 | 2
CCc1nnc(CN2CCC(C3CCCCCN3S(C)(=O)=O)CC2)o1 (centres undefined) | -53 | -158 | -47 | -10 | -11
O=C(Nc1ccnn1Cc1ccccc1)c1cc(=O)c2ccccc2o1 | -7 | 0 | 3 | 3 | 2
CC(=O)c1ccc(NC(=O)CSc2nc(-c3ccccc3)nc3c2COC(C)(C)C3)cc1 | 21 | 3 | 18 | 34* | 4
CC1[C@@H]2[C@@H](COc3cccnc3)C[C@H](CN1C(=O)c1ccccn1)N2C (some centres undefined) | 15 | 12 | -31 | 2 | 15
NS(=O)(=O)c1ccc(NC(=O)COC(=O)c2sc3cc(F)ccc3c2Cl)cc1 | 23 | 37* | 41* | 25 | 34*
CC(C)OCCCNC(=O)C1CCCN(S(=O)(=O)N2CCCCCC2)C1 (centres undefined) | -1 | 6 | 14 | -3 | 0
CCc1nnc(-c2nnc(NC3CCN(C)CC3)c3ccccc23)o1 | 12 | 3 | 32* | 1 | 17
COc1ccc(-n2nnc(C(=O)N3CCN(c4ccccc4Cl)CC3)n2)cc1 | 23 | 13 | 33* | 10 | 33*
COc1ccc(NC(=O)Nc2cccc(-c3nnc(-c4ccccc4)o3)c2)cc1OC | 20 | 14 | 51* | 5 | 18
CCOC(=O)C1CCN(Cc2cc(=O)oc3cc(O)c(O)cc23)CC1 | 85* | 91* | 52* | 34* | 85*
CC(=O)NCc1ccc2[nH]c3c(c2c1)CCCC3 | -24 | -8 | -85 | -2 | -22
COc1cccc(C2CC(=O)Nc3n[nH]c(C)c32)c1OCc1ccccc1C (centres undefined) | 5 | -2 | 34* | 6 | 9
COc1ccc(-c2nc3[nH]c(=O)cc(NC(=O)Cc4ccccc4)n3n2)cc1 | -60 | 60* | -111 | 0 | -50
CCCCC(=O)Nc1ccc2c(c1)nc(CCN1CCN(c3ccc(C)cc3)CC1)n2C | 3 | 4 | 7 | 0 | 1
SMILES | USP17 block | USP8 block | USP30 inh | USP10 block | USP28 block
O=C(CC1C(=O)N(Cc2cccnc2)c2nc3ccccc3n21)Nc1cccc2ccccc12 (centres undefined) | 64* | -37 | 22 | -2 | 0
N#Cc1ccc(OCC(=O)Nc2ccccc2Oc2ccccc2)cc1 | 11 | 6 | -10 | 6 | 0
Cc1ccc(S(=O)(=O)NC(c2ccccc2)c2ccccc2)cc1C(=O)O | 7 | 7 | -58 | 0 | 9
O=C(COC(=O)c1ccccc1F)Nc1ccc2[nH]c(=O)[nH]c2c1 | 18 | 5 | 18 | 15 | 37*
COc1ccc(CCNC(=O)c2cnc3sc4c(n3c2=O)CCCC4)cc1 | -3 | -3 | -12 | 1 | -10
CCN1CCN(C(=O)C2(c3ccccc3)CCOCC2)CC1 | -2 | -2 | 22 | -3 | 2
COc1ccccc1NC(=O)CN1C(=O)c2cccnc2Sc2ccccc21 | -2 | 0 | -31 | -4 | -2
COc1cc2c(C#N)c(N3CCCC3)nc3c2c(n1)NC(C)(c1ccc(-c2ccccc2)cc1)N3 (centres undefined) | -25 | 39* | i | -7 | 1
COc1ccc(CCNC(=O)c2cc(-c3cccnc3)n[nH]2)cc1OC | 0 | 25 | 17 | 3 | 18
CCC(C)NC(=O)Cn1c(=O)n(-c2ccccc2)c(=O)c2ccc(C(=O)NCc3ccco3)cc21 (centres undefined) | 16 | 25 | 73* | 7 | 39*
